Measurements: the supplement of paper PMC10849652
Of roughly 7,900 targets only a part is listed; those with a hit were picked by preference. About 0.6% of all pairs of compound and target were hits.

compound: c1cn2cc(-c3ccc4cn[nH]c4c3)nc(Nc3ccc(N4CCOCC4)cc3)c2n1 [entospletinib]; assay: log2 fold change, soluble protein after heating vs DMSO (PISA); higher = thermal stabilisation; K562 cells, 10 uM, 30 min; active = over 0.2 and 3.5 SD of the protein, either way, in both replicates (recomputed)
How it was run: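 K562 cells at 2×10^6 cells/mL were given 10 μM compound for 30 min. Aliquots then went through 3 min of heating across 48°C-58°C, were pooled, and were extracted in PBS with 0.5% NP-40 at 4°C, and the supernatant after 21,000xg for 90 min was quantified by TMTpro 16plex LC-MS/MS with channel sums equalised. Thermal stability relative to control samples, from duplicates, is given as log2 fold change.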

UniProt Q13428, sequence (Q13428 whole entry, looked up): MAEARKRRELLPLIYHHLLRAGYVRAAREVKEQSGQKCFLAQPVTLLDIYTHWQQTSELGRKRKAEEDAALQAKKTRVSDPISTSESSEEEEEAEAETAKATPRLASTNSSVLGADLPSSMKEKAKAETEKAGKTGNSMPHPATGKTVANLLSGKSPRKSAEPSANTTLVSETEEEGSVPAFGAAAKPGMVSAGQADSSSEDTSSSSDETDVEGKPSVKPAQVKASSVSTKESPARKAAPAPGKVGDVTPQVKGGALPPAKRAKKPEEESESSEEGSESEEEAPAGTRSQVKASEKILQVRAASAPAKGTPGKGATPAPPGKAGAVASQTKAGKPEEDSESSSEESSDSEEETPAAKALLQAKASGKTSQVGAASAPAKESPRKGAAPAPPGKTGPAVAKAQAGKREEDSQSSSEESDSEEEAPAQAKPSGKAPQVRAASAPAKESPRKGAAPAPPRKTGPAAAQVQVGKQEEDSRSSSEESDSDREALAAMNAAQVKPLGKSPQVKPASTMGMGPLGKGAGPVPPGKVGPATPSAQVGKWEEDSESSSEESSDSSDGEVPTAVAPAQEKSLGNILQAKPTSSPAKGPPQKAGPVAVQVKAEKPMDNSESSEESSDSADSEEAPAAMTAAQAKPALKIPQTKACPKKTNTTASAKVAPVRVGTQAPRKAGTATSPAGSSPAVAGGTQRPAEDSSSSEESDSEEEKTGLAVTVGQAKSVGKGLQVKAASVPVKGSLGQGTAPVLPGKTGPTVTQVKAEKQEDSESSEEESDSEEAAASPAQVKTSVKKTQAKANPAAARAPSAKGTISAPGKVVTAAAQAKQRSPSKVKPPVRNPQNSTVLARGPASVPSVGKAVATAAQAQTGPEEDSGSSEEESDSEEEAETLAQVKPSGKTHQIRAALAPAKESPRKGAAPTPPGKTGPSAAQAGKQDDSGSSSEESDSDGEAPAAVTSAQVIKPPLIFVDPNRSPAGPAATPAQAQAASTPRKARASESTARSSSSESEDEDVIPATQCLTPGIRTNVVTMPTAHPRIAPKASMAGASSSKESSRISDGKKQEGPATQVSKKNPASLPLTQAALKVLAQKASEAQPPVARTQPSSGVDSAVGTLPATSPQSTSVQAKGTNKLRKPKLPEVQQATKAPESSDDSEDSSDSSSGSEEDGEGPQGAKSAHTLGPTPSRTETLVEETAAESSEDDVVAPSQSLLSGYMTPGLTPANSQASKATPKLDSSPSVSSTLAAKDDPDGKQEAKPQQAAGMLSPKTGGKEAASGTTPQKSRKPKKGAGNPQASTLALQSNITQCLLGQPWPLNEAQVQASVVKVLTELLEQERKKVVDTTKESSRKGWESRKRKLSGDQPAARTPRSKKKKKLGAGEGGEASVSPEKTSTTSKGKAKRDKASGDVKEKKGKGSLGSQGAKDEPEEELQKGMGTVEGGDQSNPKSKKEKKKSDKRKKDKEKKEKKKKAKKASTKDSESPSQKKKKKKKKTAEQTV
UniProt Q9H5Q4, sequence (Q9H5Q4 whole entry, looked up): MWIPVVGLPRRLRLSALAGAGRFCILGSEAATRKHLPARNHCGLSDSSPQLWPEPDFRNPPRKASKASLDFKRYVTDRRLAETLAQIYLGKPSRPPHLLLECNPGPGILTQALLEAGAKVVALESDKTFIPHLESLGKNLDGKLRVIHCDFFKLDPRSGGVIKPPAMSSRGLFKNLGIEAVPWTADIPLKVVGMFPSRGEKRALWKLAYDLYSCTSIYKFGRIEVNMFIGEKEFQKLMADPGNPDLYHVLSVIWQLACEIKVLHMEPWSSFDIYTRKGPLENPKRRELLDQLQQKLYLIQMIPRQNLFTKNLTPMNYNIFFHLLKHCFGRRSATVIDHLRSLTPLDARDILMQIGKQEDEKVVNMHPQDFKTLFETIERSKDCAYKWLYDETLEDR
UniProt P04920, sequence (P04920 whole entry, looked up): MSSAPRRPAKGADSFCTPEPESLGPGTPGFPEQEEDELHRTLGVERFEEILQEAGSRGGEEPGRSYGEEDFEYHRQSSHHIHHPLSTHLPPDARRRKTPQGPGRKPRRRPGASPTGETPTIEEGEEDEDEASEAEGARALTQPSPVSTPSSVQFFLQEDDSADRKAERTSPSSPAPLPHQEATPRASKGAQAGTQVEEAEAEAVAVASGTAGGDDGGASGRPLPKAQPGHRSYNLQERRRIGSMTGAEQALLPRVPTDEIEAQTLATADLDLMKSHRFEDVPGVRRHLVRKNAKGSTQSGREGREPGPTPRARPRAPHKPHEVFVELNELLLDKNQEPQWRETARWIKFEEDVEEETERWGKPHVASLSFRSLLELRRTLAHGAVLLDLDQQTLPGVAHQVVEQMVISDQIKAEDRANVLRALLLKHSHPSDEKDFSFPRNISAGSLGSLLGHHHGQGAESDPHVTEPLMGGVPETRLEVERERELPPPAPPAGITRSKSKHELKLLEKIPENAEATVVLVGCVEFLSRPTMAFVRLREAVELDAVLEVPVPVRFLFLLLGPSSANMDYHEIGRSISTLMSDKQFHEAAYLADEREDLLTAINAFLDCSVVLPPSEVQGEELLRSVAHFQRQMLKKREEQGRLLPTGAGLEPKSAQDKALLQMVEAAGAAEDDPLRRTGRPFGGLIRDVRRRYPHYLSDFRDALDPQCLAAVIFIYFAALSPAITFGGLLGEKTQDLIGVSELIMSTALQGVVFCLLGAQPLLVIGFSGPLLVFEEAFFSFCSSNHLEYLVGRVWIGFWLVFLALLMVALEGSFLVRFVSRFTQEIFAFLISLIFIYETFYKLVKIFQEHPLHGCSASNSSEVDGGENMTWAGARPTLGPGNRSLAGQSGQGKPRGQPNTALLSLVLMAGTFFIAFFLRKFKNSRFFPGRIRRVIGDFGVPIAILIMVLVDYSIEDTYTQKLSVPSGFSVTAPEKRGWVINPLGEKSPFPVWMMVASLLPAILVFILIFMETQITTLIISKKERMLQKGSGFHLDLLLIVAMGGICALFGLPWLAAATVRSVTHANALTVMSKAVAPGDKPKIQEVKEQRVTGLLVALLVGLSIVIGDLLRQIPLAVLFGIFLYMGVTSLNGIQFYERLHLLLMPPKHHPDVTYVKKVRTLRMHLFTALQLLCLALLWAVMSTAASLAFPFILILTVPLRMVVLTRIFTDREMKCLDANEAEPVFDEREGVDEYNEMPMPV
UniProt A6NHR9, sequence (A6NHR9 whole entry, looked up): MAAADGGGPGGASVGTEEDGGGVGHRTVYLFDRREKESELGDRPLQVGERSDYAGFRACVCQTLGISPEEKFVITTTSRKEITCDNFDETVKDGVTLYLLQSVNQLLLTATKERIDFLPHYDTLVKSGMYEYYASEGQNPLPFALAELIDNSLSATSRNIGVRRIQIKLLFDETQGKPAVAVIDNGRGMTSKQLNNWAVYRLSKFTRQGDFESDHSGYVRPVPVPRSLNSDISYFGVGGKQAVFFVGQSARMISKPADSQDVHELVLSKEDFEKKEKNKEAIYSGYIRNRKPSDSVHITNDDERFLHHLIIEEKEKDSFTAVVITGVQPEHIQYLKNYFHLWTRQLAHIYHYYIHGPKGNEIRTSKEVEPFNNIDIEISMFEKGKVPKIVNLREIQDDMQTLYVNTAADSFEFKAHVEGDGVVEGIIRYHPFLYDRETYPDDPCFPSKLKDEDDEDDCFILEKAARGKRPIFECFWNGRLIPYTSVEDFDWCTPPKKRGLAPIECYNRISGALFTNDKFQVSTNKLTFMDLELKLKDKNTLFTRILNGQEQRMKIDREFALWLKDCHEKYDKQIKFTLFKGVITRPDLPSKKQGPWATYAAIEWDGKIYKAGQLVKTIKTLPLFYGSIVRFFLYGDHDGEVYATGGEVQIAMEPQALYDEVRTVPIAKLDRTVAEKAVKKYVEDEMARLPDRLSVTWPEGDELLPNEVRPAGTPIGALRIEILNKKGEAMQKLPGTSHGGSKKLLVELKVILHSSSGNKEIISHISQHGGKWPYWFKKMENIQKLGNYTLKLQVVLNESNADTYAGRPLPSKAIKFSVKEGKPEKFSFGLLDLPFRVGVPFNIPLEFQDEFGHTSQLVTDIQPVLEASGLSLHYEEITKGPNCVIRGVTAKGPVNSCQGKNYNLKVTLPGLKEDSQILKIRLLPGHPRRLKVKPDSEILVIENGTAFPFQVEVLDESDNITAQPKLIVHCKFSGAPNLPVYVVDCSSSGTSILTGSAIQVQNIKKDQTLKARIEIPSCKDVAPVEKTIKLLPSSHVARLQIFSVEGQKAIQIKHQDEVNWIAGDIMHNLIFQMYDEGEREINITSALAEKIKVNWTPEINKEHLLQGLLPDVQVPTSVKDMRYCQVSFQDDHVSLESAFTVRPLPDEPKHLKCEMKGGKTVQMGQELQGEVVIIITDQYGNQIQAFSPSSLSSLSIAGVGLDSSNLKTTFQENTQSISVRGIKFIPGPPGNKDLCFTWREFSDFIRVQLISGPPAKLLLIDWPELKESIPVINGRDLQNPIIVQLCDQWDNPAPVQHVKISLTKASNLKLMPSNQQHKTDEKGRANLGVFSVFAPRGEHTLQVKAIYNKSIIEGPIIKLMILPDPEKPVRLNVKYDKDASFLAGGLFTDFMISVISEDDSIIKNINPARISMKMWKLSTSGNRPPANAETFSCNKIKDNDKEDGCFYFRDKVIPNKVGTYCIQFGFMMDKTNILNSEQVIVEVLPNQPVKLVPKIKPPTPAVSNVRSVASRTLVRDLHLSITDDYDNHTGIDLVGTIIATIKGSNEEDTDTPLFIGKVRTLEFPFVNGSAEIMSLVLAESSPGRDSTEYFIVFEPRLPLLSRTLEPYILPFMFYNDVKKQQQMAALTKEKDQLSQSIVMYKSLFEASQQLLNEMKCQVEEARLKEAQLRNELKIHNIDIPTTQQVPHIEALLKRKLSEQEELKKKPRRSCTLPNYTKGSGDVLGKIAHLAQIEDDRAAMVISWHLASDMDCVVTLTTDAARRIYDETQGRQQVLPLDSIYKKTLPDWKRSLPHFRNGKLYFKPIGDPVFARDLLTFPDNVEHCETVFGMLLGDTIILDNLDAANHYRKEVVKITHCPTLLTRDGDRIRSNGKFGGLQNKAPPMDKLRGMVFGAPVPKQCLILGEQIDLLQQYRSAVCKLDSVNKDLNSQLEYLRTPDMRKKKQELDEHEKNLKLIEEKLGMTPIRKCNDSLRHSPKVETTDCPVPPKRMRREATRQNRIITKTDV

log2 fold change, inactive:
STARD9 (UniProt Q9P2P6) -0.059
SLC9A6 isoform 3 (UniProt Q92581) 0.052
TAMM41 isoform 3 (UniProt Q96BW9) -0.039
ST3GAL2 (UniProt Q16842) 0.167
TM9SF2 (UniProt Q99805) 0.023
TCOF1 isoform 6 (UniProt Q13428) -0.006
SPCS2 (UniProt Q15005) -0.145
SRSF6 (UniProt Q13247) 0.29
SUN2 (UniProt Q9UH99) 0
SLC35B1 isoform 2 (UniProt P78383) -0.154
SLC4A2 (UniProt P04920) 0.028
SLC27A4 (UniProt Q6P1M0) -0.027
SMCHD1 (UniProt A6NHR9) 0.049
TJP2 isoform 7 (UniProt Q9UDY2) 0.037
SSX2 (UniProt Q16385) 0.041
SMARCA4 (UniProt P51532) 0.097
SLC35B4 (UniProt Q969S0) 0.033
TLK2 isoform 2 (UniProt Q86UE8) 0.03
TBCD (UniProt Q9BTW9) -0.03
TCERG1 (UniProt O14776) -0.043
SUCLA2 (UniProt Q9P2R7) -0.048
TCOF1 isoform 4 (UniProt Q13428) 0.001
TAF9 (UniProt Q16594) -0.042
TFB2M (UniProt Q9H5Q4) -0.011
SNX2 (UniProt O60749) -0.015
SMC5 (UniProt Q8IY18) 0.016
STK39 (UniProt Q9UEW8) -0.007
THADA (UniProt Q6YHU6) 0.004
SORT1 (UniProt Q99523) 0.05
STX7 (UniProt O15400) 0.02
STX17 (UniProt P56962) -0.071
STK38L (UniProt Q9Y2H1) 0.083
SSR4 (UniProt P51571) -0.021
SMAP2 (UniProt Q8WU79) 0.019
TANGO6 (UniProt Q9C0B7) -0.089
